# Key:
# Assay in all cases: cross-link between two proteins; cross-linking mass spectrometry
# [1] = target: Acyl carrier protein, mitochondrial (UniProt P52505)
# [2] = target: NADH dehydrogenase [ubiquinone] 1 beta subcomplex subunit 11, mitochondrial (UniProt Q8HXG5)
# [3] = target: T1, Cytochrome b-c1 complex subunit 2, mitochondrial (UniProt P23004)
# T1 sequence: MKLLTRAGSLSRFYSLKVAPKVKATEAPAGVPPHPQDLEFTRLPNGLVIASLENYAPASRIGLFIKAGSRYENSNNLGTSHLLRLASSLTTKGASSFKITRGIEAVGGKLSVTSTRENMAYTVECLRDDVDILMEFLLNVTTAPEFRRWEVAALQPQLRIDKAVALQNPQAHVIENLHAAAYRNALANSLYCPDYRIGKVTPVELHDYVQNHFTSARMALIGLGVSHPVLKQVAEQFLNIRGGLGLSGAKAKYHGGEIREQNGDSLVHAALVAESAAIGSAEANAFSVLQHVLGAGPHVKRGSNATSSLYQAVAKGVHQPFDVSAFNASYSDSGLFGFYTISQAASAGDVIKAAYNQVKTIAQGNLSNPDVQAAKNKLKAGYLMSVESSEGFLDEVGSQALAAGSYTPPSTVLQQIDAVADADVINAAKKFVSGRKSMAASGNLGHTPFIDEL
# [4] = target: NADH dehydrogenase [ubiquinone] 1 alpha subcomplex subunit 9, mitochondrial (UniProt P34943)
# NADH dehydrogenase [ubiquinone] 1 alpha subcomplex subunit 9, mitochondrial, sequence (P34943 whole entry, one chain of several): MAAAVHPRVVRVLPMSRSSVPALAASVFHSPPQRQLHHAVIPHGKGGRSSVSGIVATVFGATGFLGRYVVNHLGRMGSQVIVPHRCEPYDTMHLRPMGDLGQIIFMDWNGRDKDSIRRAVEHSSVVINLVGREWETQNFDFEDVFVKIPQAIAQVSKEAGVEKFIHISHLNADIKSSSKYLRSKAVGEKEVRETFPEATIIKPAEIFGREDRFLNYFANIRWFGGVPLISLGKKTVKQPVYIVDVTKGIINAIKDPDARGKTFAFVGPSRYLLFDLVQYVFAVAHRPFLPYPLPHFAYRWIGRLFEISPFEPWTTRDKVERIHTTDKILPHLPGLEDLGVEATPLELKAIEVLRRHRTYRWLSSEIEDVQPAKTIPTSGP
# NADH dehydrogenase [ubiquinone] 1 beta subcomplex subunit 11, mitochondrial, sequence (Q8HXG5 whole entry, one chain of several): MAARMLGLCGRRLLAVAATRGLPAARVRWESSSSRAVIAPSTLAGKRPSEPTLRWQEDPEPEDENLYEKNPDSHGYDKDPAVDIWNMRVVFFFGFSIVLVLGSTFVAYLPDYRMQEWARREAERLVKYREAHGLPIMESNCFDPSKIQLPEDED
substance,measurement,setting,value
G5E543,listed as a hit,[1],yes
same,listed as a hit,[2],yes
A0A3Q1MBD7,listed as a hit,[3],yes
A8WFQ0,listed as a hit,[4],yes

# Source: publication PMC7883291
